Measured values taken from PubChem BioAssay AID504333 (National Center for Advancing Translational Sciences (NCATS), 2011).
“And” between values parts separate entries of the source, which are not always exact repeats. Equal values may be shown once. Among all 360,000 compounds or so, about 16,000 (4.4%) were called active. Roughly 9% stayed inconclusive and do not appear here. The call rests on the fitted dose curve; in most records, active means well fitted inhibition curve with a large enough effect; inconclusive means small, poorly fitted or top-dose-only effect; inactive means no such curve, though single readings can be large or run the other way. The entries come from a sample that favours actives as a whole. More than one record can exist for a structure, and the calls need not agree.

molecular target: Bromodomain adjacent to zinc finger domain protein 2B (Homo sapiens) (UniProt Q9UIF8); test: qHTS Assay for Inhibitors of BAZ2B; settings: AlphaScreen BAZ2B-H3K14Ac peptide displacement; series mostly up to 114 µM; activity change, negative = inhibition: at the top concentration; further: nearly all actives have a fitted effect of over 60% in size
In short: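 Protein-peptide AlphaScreen: BAZ2B 50 nM, b-H3K14Ac 50 nM, 1x PBS pH 7.4 + 0.01% Tween-20. Preincubation 30 min RT; cpd 30 min RT (top 110 uM); beads 20 min RT, light-protected.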
On the % scale 0 is the no-effect control and ±100 the full control effect; potency means the concentration at half of the fitted maximal effect.

Sequence of Bromodomain adjacent to zinc finger domain protein 2B (Homo sapiens) (Q9UIF8 whole entry, looked up, the tested form may be a part): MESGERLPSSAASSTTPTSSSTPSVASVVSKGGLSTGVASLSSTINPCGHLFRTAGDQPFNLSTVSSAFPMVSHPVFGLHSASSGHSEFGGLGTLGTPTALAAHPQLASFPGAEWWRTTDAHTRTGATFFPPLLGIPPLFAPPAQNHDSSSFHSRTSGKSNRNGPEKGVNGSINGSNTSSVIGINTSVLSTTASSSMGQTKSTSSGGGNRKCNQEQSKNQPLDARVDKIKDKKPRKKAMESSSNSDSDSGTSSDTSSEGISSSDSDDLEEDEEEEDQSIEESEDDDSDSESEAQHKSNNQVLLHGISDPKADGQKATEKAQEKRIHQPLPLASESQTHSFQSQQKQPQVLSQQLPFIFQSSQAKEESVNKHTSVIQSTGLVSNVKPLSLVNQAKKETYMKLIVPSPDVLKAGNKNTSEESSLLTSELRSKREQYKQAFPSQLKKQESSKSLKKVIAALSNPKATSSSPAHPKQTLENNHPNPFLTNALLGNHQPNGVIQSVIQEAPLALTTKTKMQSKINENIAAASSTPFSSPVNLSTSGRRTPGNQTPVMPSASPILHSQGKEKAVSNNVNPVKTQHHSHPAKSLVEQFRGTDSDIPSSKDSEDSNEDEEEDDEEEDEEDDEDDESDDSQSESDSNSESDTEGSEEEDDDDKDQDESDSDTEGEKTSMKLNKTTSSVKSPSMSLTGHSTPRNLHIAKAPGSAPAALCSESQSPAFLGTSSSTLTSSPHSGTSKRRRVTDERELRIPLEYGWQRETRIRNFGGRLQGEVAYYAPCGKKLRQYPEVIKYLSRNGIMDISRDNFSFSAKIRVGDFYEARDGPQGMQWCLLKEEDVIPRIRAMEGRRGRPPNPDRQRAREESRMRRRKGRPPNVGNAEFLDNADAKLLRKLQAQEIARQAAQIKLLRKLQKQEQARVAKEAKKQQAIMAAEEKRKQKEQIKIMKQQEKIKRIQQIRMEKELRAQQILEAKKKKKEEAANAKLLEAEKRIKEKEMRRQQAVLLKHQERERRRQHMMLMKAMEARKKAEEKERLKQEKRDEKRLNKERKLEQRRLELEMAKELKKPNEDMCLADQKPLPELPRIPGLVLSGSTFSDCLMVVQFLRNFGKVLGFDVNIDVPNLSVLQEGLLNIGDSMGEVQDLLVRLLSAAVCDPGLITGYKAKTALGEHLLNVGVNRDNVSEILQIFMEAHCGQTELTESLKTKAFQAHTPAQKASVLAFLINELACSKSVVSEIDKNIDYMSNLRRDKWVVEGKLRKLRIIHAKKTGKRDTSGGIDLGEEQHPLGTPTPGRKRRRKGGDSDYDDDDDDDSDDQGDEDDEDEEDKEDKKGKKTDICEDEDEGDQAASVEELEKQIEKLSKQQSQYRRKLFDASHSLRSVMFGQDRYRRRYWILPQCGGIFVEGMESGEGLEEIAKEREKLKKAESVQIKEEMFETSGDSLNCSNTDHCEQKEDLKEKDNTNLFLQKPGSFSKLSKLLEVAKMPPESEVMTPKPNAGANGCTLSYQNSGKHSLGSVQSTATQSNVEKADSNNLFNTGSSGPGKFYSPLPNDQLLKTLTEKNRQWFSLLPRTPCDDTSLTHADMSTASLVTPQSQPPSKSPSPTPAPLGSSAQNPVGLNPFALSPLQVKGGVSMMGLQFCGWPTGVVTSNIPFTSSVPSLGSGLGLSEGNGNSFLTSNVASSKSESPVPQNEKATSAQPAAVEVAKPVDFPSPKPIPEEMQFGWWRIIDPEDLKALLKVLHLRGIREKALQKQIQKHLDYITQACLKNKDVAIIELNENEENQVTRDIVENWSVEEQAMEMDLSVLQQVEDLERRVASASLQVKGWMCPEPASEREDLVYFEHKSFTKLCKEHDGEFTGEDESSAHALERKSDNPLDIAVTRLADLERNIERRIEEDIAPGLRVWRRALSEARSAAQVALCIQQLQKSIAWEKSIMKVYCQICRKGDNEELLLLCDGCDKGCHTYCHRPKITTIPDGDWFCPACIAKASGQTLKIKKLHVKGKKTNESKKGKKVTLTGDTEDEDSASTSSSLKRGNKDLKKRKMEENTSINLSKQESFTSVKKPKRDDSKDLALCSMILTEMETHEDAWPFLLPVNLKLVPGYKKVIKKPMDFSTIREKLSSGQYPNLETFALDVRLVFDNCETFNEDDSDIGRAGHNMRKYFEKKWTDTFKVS

Q: With `NC(=O)CCN1CCN(S(=O)(=O)/C=C/c2ccccc2)CC1` as the compound, how does the “activity change, negative = inhibition” value read?
A: 3.29% (inactive)

Q: `O=C(CN1C(=O)COc2ccccc21)Nc1ccc(F)cc1` was tested. Which Potency did it give?
A: 28.2 µM (active)

Q: For `O=[N+]([O-])c1ccc(N2CCN(c3ccc(O)cc3)CC2)c(Cl)c1`, which Potency is on record?
A: 20 µM (active)

Q: For `COc1ccc(NC(=O)CSc2nc3ccccc3n2CC(=O)N2CCCCC2C)cc1` (stereo not given), which “activity change, negative = inhibition” value is on record?
A: -14.8% (inactive)

Q: For `O=C(Nc1cc(C(F)(F)F)ccc1Cl)c1nc2ccccc2nc1N1CCCCC1`, which “activity change, negative = inhibition” value is on record?
A: -31.3% (inactive)

Q: How did the “activity change, negative = inhibition” value turn out when `CCn1c(-c2cc(OC)ccc2OC)csc1=Nc1c(C)n(C)n(-c2ccccc2)c1=O` was run?
A: -32.6% (inactive)

Q: For `CCN(CC)C(=O)CSc1nc2ccsc2c(=O)n1Cc1ccccc1Cl`, which “activity change, negative = inhibition” value is on record?
A: -24.2% (inactive)

Q: For `S=c1[nH]nc(COc2ccccc2)n1-c1ccccc1`, which “activity change, negative = inhibition” value is on record?
A: -0.261% (inactive)

Q: Which Potency does the source give for `CCCOc1ccc(/C(O)=C2/C(=O)C(=O)N(CCN(C)C)C2c2ccc(OC)c(OC)c2)cc1` (stereo not given) here?
A: 79.4 µM (active)

Q: `CCCNC(=O)c1ccc(Cn2c(SCC(N)=O)nc3ccccc3c2=O)cc1` was tested. Which “activity change, negative = inhibition” value did it give?
A: 0.549% (inactive)

Q: For `CN(C)S(=O)(=O)c1ccc(Oc2ccc(S(=O)(=O)N(C)C)cc2)cc1`, which “activity change, negative = inhibition” value is on record?
A: 0.486% (inactive)

Q: How did the “activity change, negative = inhibition” value turn out when `COc1ccc(-c2nc(C)c(CCNC(=O)c3ccc(C(F)(F)F)cc3)s2)cc1OC` was run?
A: 3.9% (inactive)

Q: `O=C(Nc1ccccc1)c1nnsc1S(=O)(=O)c1ccc(Cl)cc1` was tested. Which Potency did it give?
A: 44.7 µM (active)

Q: `COc1cc(NC(=O)c2nc3ccccc3nc2C)cc(OC)c1OC` was tested. Which “activity change, negative = inhibition” value did it give?
A: -17.8% (inactive)

Q: How did the Potency turn out when `O=[N+]([O-])c1ccc(Oc2ccc(F)cc2Br)c2ccncc12` was run?
A: 31.6 µM (active)

Q: Which Potency does the source give for `COc1ccccc1C(c1nnnn1CC1CCCO1)N1CCN(c2ccccc2)CC1` (stereo not given) here?
A: 56.2 µM (active)

Q: With `CN(C)C(=O)c1coc2nc3ccccc3nc12` as the compound, how does the “activity change, negative = inhibition” value read?
A: -3.28% (inactive)

Q: `Cc1cn(C)c(CC(=O)NCc2ccccc2)c1C(=O)O` was tested. Which “activity change, negative = inhibition” value did it give?
A: -14.6% (inactive)

Q: How did the “activity change, negative = inhibition” value turn out when `C/C(=N\NC(N)=S)c1cccnc1` was run?
A: -1.17% (inactive)

Q: `CCc1ccc(NC(=O)CCS(=O)(=O)c2cc3c(cc2Cl)NC(=O)CO3)cc1` was tested. Which “activity change, negative = inhibition” value did it give?
A: -4.74% (inactive)

Q: How did the “activity change, negative = inhibition” value turn out when `O=C(CSc1nccn1Cc1ccc(Cl)cc1)NCc1ccccc1` was run?
A: -25.4% (inactive)

Q: How did the “activity change, negative = inhibition” value turn out when `CCC1CCCCN1S(=O)(=O)c1ccc(NC(=O)c2cc(=O)c3ccccc3o2)cc1` (stereo not given) was run?
A: -2.23% (inactive)

Q: `COC(=O)c1ccc(NC(=O)CCc2c(C)nc3c(c(C)nn3-c3ccc(C)cc3)c2C)cc1` was tested. Which “activity change, negative = inhibition” value did it give?
A: -0.711% (inactive)

Q: With `Cc1ccc(C(=O)NNC(=O)c2cccs2)cc1` as the compound, how does the “activity change, negative = inhibition” value read?
A: 18.9% (inactive)

Q: With `O=C(C1CCN(S(=O)(=O)c2cnc[nH]2)CC1)N1CCN(Cc2ccc3c(c2)OCO3)CC1` as the compound, how does the “activity change, negative = inhibition” value read?
A: -16.5% (inactive)

Q: Which “activity change, negative = inhibition” value does the source give for `N#Cc1c2c(c(-c3ccccc3)[nH]c1=O)CCCC2` here?
A: -9.41% (inactive)

Q: For `c1ccc(CN2CCC(N=C3NN=C(c4ccc5c(c4)OCCO5)CS3)CC2)cc1`, which Potency is on record?
A: 39.8 µM (active)

Q: How did the “activity change, negative = inhibition” value turn out when `Cc1ccc(OCc2n[nH]c(=S)n2-c2ccccc2)cc1` was run?
A: -27.8% (inactive)

Q: How did the “activity change, negative = inhibition” value turn out when `Cc1ccc(-n2ncc3c(N4CCC(C(N)=O)CC4)ncnc32)cc1` was run?
A: -0.637% (inactive)

Q: `Fc1ccc(C(Nc2ccc(Cl)c(C(F)(F)F)c2)c2nnc(-c3ccccc3)o2)cc1` (stereo not given) was tested. Which “activity change, negative = inhibition” value did it give?
A: 0.454% (inactive)

Q: For `CCOc1ccc2nc(N3CCCC(C(=O)Nc4cc(C)ccc4C)C3)sc2c1` (stereo not given), which “activity change, negative = inhibition” value is on record?
A: -6.74% (inactive)

Q: How did the “activity change, negative = inhibition” value turn out when `CC1Cc2cc(S(=O)(=O)CCC(=O)NCc3ccc(Cl)cc3)ccc2N1C(=O)C1CC1` (stereo not given) was run?
A: -0.78% (inactive)

Q: `CCN(C(=O)Cn1cc(S(=O)(=O)N2CCN(c3ccccc3F)CC2)c2ccccc2c1=O)c1ccc(C)c(C)c1` was tested. Which “activity change, negative = inhibition” value did it give?
A: -12.9% (inactive)

Q: Which Potency does the source give for `C#CCOCCOCCOCCNc1nc(N2CCN(C(=O)[C@H](CCCCN)n3cc([C@@H](N)C(C)CC)nn3)CC2)nc(N2CCN(C(=O)[C@H](Cc3ccc(O)cc3)n3cc([C@@H](N)C(C)CC)nn3)CC2)n1` (stereo not given in full) here?
A: 44.7 µM (active)

Q: Which “activity change, negative = inhibition” value does the source give for `CCn1c2ccccc2c2nnc(SCC(=O)O)nc21` here?
A: -5.77% (inactive)

Q: `Cc1ccccc1OCC(=O)Nc1nnc(S(=O)(=O)N2CCCC2)s1` was tested. Which Potency did it give?
A: inactive and 3.55 µM (active)

Q: Which “activity change, negative = inhibition” value does the source give for `CCOC(=O)C1C(c2ccc(Cl)cc2)NC(=S)NC1(O)C(F)(F)F` (stereo not given) here?
A: 12.4% (inactive)

Q: How did the “activity change, negative = inhibition” value turn out when `Cc1ccc(N2CC(C(=O)Nc3ccc(N(C)C)cc3)CC2=O)cc1Cl` (stereo not given) was run?
A: -13% (inactive)

Q: For `CC(C)C(c1nnnn1Cc1ccccc1)N1CCC(C(N)=O)CC1` (stereo not given), which “activity change, negative = inhibition” value is on record?
A: 7.71% (inactive)

Q: With `COc1ccccc1Nc1nc(N)nc(N)c1S(=O)(=O)c1ccccc1` as the compound, how does the “activity change, negative = inhibition” value read?
A: -19.9% (inactive)

Q: With `COc1cc(/C=N/O)cc(Br)c1OCc1cccc(Cl)c1` as the compound, how does the “activity change, negative = inhibition” value read?
A: 0.334% (inactive)

Q: How did the Potency turn out when `COc1ccccc1Nc1c2c(nc3ccc(NC(=O)/C=C/c4cc(OC)c(OC)c(OC)c4)cc13)CCCC2` was run?
A: 11.2 µM (active)

Q: Which “activity change, negative = inhibition” value does the source give for `COc1ccc(S(=O)(=O)N2CCCCC2)cc1C(=O)NC1CCS(=O)(=O)C1` (stereo not given) here?
A: -1.06% (inactive)

Q: Which “activity change, negative = inhibition” value does the source give for `CCOC(=O)C1CCCN(S(=O)(=O)c2cc(-c3cc(C)no3)ccc2OC)C1` (stereo not given) here?
A: 0.155% (inactive)

Q: For `Brc1ccccc1C1N=C(c2ccccc2)NO1` (stereo not given), which “activity change, negative = inhibition” value is on record?
A: 9.17% (inactive)

Q: Which “activity change, negative = inhibition” value does the source give for `CCc1ccc(C2CC(=O)c3c([nH]c(C(=O)OCc4ccc(C)cc4)c3C)C2)cc1` (stereo not given) here?
A: -5.92% (inactive)

Q: `CN(C(=O)COC(=O)c1cc(-c2ccco2)nc2ccccc12)C1CCS(=O)(=O)C1` (stereo not given) was tested. Which Potency did it give?
A: 39.8 µM (active)

Q: Which “activity change, negative = inhibition” value does the source give for `CCC(=O)Nc1ccccc1-c1nc2ccccc2n(CC(=O)Nc2ccc(C)c(C)c2)c1=O` here?
A: -15.9% (inactive)

Q: With `COc1ccc(NC(=O)c2cnc(NS(=O)(=O)c3ccccc3)nc2)cc1` as the compound, how does the “activity change, negative = inhibition” value read?
A: 1.25% (inactive)

Q: For `CN(C)[C@@H]1C(=O)C(C(N)=O)=C(O)[C@@]2(O)C(=O)C3=C(O)c4c(O)ccc(Cl)c4[C@@H](O)[C@H]3C[C@@H]12`, which Potency is on record?
A: 10 µM (active)
